Screening data deposited in PubChem by several laboratories.
SUMO Mot1 rescue: blocks SUMOylation pathway, rescuing yeast Mot1-301 growth | S. cerevisiae Mot1-301 growth rescue, ATP luminescence, 38.5C; percent above DMSO median, 100 means doubled | growth rescue, % at 18.8 µM | hit rate 1% among 320,000;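 active means every valid replicate shows activation above 250% relative to neutral control wells; inactive means the rest, any valid replicate at or below 250%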;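 further: OY570 slx delta 5 strain wells were the positive control but not used for scaling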
CHT PAM: allosteric activators of human choline transporter CHT; Q9GZV3; B-score at 10 µM; CHT-expressing cells, membrane potential dye, choline EC20; stronger effect = higher value; LV-AA mutant CHT in HEK293 cells; hit rate 0.49% among 310,000; AID 488977;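 active means initial fluorescence not abnormally high and integrated response B-score, plate-corrected, over 3 SD above library mean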
Target sequence (Q9GZV3 whole entry, looked up): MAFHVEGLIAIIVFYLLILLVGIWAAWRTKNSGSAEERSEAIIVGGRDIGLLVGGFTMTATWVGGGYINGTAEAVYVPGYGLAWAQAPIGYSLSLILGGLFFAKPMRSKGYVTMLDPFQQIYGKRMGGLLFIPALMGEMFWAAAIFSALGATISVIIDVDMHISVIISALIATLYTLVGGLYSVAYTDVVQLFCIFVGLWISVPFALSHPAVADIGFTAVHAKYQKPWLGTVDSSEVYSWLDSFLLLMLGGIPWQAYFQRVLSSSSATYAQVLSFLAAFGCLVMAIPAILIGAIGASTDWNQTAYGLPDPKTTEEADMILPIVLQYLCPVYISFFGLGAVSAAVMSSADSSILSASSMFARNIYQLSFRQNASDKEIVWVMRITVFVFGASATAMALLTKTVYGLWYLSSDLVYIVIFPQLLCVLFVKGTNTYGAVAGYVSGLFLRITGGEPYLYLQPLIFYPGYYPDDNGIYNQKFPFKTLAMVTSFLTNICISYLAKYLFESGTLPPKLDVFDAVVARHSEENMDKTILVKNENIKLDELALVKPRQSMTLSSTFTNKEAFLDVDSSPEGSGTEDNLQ
NLRP3 yeast inh: blocks the NALP3 inflammasome reconstituted in yeast. Yeast reconstituted NLRP3/ASC/caspase-1, beta-gal luminescence, 24 h. inhibition, % at 10 µM. hit rate 0.39% among 330,000;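 active means inhibition of 50% or more; inactive means inhibition below 50%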;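 further: plate controls were induced DMSO wells for no effect and uninduced yeast grown without galactose for full effect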
NALP1 inh: NALP1 inhibition; S. cerevisiae NALP1/ASC/caspase-1 growth, X-gal OD620, 72 h; inhibition, % at 10 µM; hit rate 0.61% among 280,000; in the data active means inhibition mostly above about 24%, no sharp cut-off; inactive means mostly below about 32%
CHT block: inhibits the human high affinity choline transporter | Q9GZV3 | CHT-expressing cells, membrane potential dye, choline response; stronger effect = lower value | B-score at 10 µM | hit rate 0.86% among 310,000 | AID 488975;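 active means B-score over 3 SD under the library average, and starting fluorescence ratio not unusually high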;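 further: choline stimulus applied at its EC90 after an EC20 pre-addition; B-score computed on integrated fluorescence ratio after choline addition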
A1 inh: inhibitors of the anti-apoptotic protein A1, read as caspase activation; MEF A1-2A-BIM cells, Caspase-Glo 3/7 luminescence, 3 h; percent of clofoctol response, vehicle zero; caspase activation, % (no concentration beside the values); hit rate 0.066% among 330,000; AID 2462;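 active means over half of replicate activation scores above 10%, or exactly half above 10 with the replicate mean above 10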
CHT activ conf: human CHT activation, confirmatory screen; shares compounds with CHT PAM; CHT-expressing cells, membrane potential dye fluorescence (FDSS); % of choline EC20–EC90 response window; HEK293 expressing CHT LV-AA mutant; choline added at its EC20; activation, % at 10 µM; hit rate 91% among 2,500; AID 504833;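 active means primary screen active, with duplicate mean activation above negative control mean plus 3 SD, cut at about 11% in these data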
HEK293 MP dye: counter-screen for CHT activators: effect in parental HEK293 cells | hit rate 62% among 2,500 | shares compounds with CHT PAM | ratio readout change at 10 µM, hits read low | membrane potential dye fluorescence (FDSS); measured after EC20 choline addition;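 active means duplicate-averaged ratio beyond 3 SD from buffer wells, up or down, though filed actives are nearly all decreases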
* hit, by the source's call; i = inactive; nt = not tested or not shown. Shown are actives, neighbours in structure and some others; about 3% of the full set was active somewhere.

SMILES	SUMO Mot1 rescue	CHT PAM	NLRP3 yeast inh	NALP1 inh	CHT block	A1 inh	CHT activ conf	HEK293 MP dye
Cc1cc(NC(=O)CCC(=O)N(Cc2ccco2)C2(C(=O)NC3CCCCC3)CCCC(C)C2)no1 (configuration not stated)	-1	i	3	7	i	0	19*	i
CCn1cc(Cl)c(C(=O)Nc2nc3ccccc3n2CCN2CCCCC2)n1	46	9.6*	5	-12	i	1	53*	-67*
CCn1c(C)[n+](CCOCC[n+]2c(C)n(CC)c3cc(Cl)c(Cl)cc32)c2cc(Cl)c(Cl)cc21	10	6.7*	8	2	i	1	31*	-49*
N#Cc1nc(COc2ccccc2)oc1N1CCN(Cc2ccccc2)CC1	1	10*	1	12	i	1	36*	i
O=[N+]([O-])c1ccc(/C=C/C2=NN(c3ccccc3)C(c3ccco3)C2)cc1 (configuration not stated)	-5	15*	nt	17	i	0	51*	i
COc1ccc(C)c(-n2c(=O)n(Cc3ccccc3)c(=O)c3[nH]cnc32)c1	5	i	6	4	i	0	nt	nt
Cc1noc(C)c1NC(=O)Nc1ccc2c(c1)CC(=O)N([C@H](C)CO)C[C@@H](C)[C@H](CN(C)CC1CCCCC1)O2	17	nt	14	nt	nt	0	nt	nt
Cn1c(=O)c2c(nc(N3CCN(C(=O)c4ccco4)CC3)n2CCSc2ncccn2)n(C)c1=O	3	7.1*	-2	5	i	0	57*	-58*
CC(C)CN1CCN(Cc2cccn2-c2ccc(Cl)cn2)CC1CCO (configuration not stated)	0	i	0	-2	i	-1	54*	i
O=[N+]([O-])c1ccc(SCc2ccncc2)nc1	24	i	7	9	i	1	nt	nt
NC(=O)c1ccc(NC(=O)COC(=O)CC2Sc3ccccc3NC2=O)cc1 (configuration not stated)	-1	nt	16	nt	nt	0	nt	nt
Cc1cccn2c(CN3CCNC(=O)CC3)c(C(=O)N(C)CCc3ccccc3)nc12	-6	i	-8	-5	i	-1	1	i
Cn1c(C(=O)NC2CCCCC2)cc2c(=O)n(C)c3ccccc3c21	3	i	26	-8	i	0	nt	nt
Cc1c(O)c(CN2CCCC2)cc2c3c(c(=O)oc12)CCC3	25	9.8*	0	21	i	-1	37*	-72*
COc1cc2c(cc1OC)C(c1cccc([N+](=O)[O-])c1)N(C(=O)c1ccc(F)cc1)CC2 (configuration not stated)	22	7.1*	10	-4	i	0	46*	i
O=[N+]([O-])c1ccc(O)c(C=Nc2ccc3c(c2)OCCO3)c1	30	i	18	21	i	0	nt	nt
O=C(O)[C@H]1CCCC[C@H]1C(=O)Nc1ccc(S(=O)(=O)N2CCOCC2)cc1	21	i	6	4	i	0	nt	nt
O=C(CCSc1nnc(-c2ccncc2)o1)Nc1ccccc1Cl	45	i	0	16	i	1	nt	nt
C=CCOc1ccc(/C(O)=C2\C(=O)C(=O)N(CCOC)C2c2cccnc2)cc1 (configuration not stated)	-1	i	7	nt	i	-1	nt	nt
CCCCCCNC(=O)c1c(O)c2cccc3c2n(c1=O)CCC3	-1	i	17	-3	i	1	nt	nt
CC(Oc1ccccc1)C(=O)Nc1ccc(S(=O)(=O)Nc2nccs2)cc1 (configuration not stated)	-7	i	16	11	i	0	nt	nt
CC(C)c1ccc(NC(=O)CSc2nc3ccccc3nc2N2CCCC2)cc1	9	i	14	8	i	0	nt	nt
